Active and inactive are the calls of the source. Unless noted, how the calls were made is not given here.
Columns and labels:
[1] = A549 cell viability effects, profiling panel, calcein-AM fluorescence, 48 h, basal (AID 1162); conditions: higher = more signal; further: test concentration not given here
[2] = adipocyte viability effects, profiling panel, cell-based, 3T3-L1 adipocytes, calcein-AM fluorescence, 48 h, basal (AID 1163); conditions: 3T3-L1 adipocytes viability, higher = more signal; further: test concentration not given here
[3] = HepG2 cell viability effects, profiling panel, calcein-AM fluorescence, 48 h, basal (AID 1164); conditions: higher = more signal; further: test concentration not given here
[4] = MM1S cell viability effects, profiling panel, calcein-AM fluorescence, 48 h, basal (AID 1165); conditions: higher = more signal;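 further: viability of MM1S multiple myeloma cells under basal unstimulated conditions; test concentration not given here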
[5] = basal RPMI8226 viability, no added stimulus, profiling panel, cell-based, calcein-AM fluorescence, 48 h, PK04 Diversity Set (AID 1166); conditions: RPMI8226 myeloma viability, higher = more signal;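 further: cells grown under basal conditions without added stimulus; test concentration not given here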
[6] = basal HepG2 mitochondrial membrane potential changes, profiling panel, cell-based, JC-1 fluorescence, 24 h, 100 nL compound (AID 1167); conditions: higher = more signal; further: test concentration not given here
[7] = basal 3T3-L1 adipocyte mitochondrial potential changes, profiling panel, cell-based, JC-1 fluorescence, 3T3-L1 adipocytes, 24 h, 100 nL compound (AID 1168); conditions: JC-1 mitochondrial fluorescence, higher = more signal, called active from +8 up or from −8 down; further: test concentration not given here
[8] = basal RPMI8226 mitochondrial membrane potential changes, profiling panel, cell-based, JC-1 fluorescence, 24 h, 100 nL compound (AID 1169); conditions: RPMI8226 myeloma, JC-1 mitochondrial potential fluorescence, higher = more signal; further: test concentration not given here
[9] = basal MM1S mitochondrial membrane potential changes, profiling panel, cell-based, JC-1 fluorescence, 24 h, 100 nL compound (AID 1170); conditions: higher = more signal; further: test concentration not given here
[10] = A549 lung cancer cell viability effects, profiling panel, resazurin fluorescence, 24 h, PK04 Diversity Set (AID 1171); conditions: higher = more signal, called active from +8 up or from −8 down; further: test concentration not given here
[11] = HepG2 liver cancer cell viability effects, profiling panel, resazurin fluorescence, 24 h, PK04 Diversity Set (AID 1172); conditions: higher = more signal; further: test concentration not given here
[12] = basal S. cerevisiae growth modulation, no modifier, primary screen, OD600, strain BY4716, 24 h, basal condition (AID 1173); conditions: OD600, 24 h, higher = more signal, called active from +8 up or from −8 down
[13] = MM1S myeloma cell viability, profiling panel, resazurin fluorescence, basal, 24 h, PK04 Diversity Set (AID 1174); conditions: higher = more signal, called active from +8 up or from −8 down;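 further: MM1S multiple myeloma cell line; test concentration not given here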
[14] = molecular target: Dihydroorotate dehydrogenase (quinone), mitochondrial (Plasmodium falciparum (isolate 3D7)) (UniProt Q08210); assay: PfDHODH enzyme inhibitors, primary screen, biochemical, C-terminal His tag, absorbance 600 nm (AID 1175); conditions: DCIP absorbance 600 nm, higher = more signal, called active from +8 up or from −8 down;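 further: recombinant parasite enzyme with a five histidine tag at its C terminus; test concentration not given here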
[15] = P. aeruginosa biofilm formation inhibitors, primary screen, strain PAO1, LB-PBS medium, absorbance 600 nm (AID 1176); further: test concentration not given here; conditions: P. aeruginosa PAO1 growth/biofilm, A600, 12 h; higher = more signal
[16] = S. cerevisiae RM11-1a growth modifiers, primary screen, strain RM11-1a, OD600, basal, 24 h (AID 1177); conditions: OD600, 24 h, higher = more signal, called active from +8 up or from −8 down;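 further: cultures grown under basal conditions with no added stressor; test concentration not given here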
[17] = E. coli acrAB mutant growth effects, primary screen, E. coli filamentation inducers, strain DRC39, OD650, 24 h (AID 1178); conditions: higher = more signal, called active from +8 up or from −8 down;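 further: growth measured as culture turbidity by optical density at 650 nm; test concentration not given here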
[18] = E. coli acrAB mutant growth effects, primary screen, E. coli filamentation inducers, strain DRC39, OD650, 48 h (AID 1179);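 further: screen aims at cell division blockers that make cells filament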; conditions: E. coli DRC39 delta-acrAB growth, higher = more signal, called active from +8 up or from −8 down
[19] = RPMI8226 myeloma cell viability, profiling panel, resazurin fluorescence, basal, 24 h, PK04 Diversity Set (AID 1180); conditions: higher = more signal;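 further: RPMI8826 multiple myeloma cell line at 5000 cells per well; test concentration not given here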
[20] = molecular target: E3 ubiquitin-protein ligase XIAP (Homo sapiens) (UniProt P98170); assay: XIAP binders, primary screen, biophysical, small-molecule microarray, fluorescence 635 nm (AID 1181); conditions: small-molecule microarray binding, higher = more signal;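 further: score merges 667 nm emission and signal to noise over triplicate slides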
Chain of E3 ubiquitin-protein ligase XIAP (Homo sapiens) (P98170 whole entry, looked up): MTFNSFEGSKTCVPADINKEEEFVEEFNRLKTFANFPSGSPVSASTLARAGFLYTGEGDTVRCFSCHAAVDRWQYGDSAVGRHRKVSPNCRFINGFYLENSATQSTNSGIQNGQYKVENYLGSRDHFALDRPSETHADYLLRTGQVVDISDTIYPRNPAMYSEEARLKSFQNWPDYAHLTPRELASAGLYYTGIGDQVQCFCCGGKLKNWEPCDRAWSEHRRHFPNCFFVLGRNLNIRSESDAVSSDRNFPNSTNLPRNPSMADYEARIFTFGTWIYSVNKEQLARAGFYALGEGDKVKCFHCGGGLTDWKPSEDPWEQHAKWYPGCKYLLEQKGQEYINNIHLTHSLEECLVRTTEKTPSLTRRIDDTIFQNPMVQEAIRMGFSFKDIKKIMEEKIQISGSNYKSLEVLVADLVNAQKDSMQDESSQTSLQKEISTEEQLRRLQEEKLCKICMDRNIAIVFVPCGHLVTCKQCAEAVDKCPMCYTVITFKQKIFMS

Chain of Dihydroorotate dehydrogenase (quinone), mitochondrial (Plasmodium falciparum (isolate 3D7)) (Q08210 whole entry, looked up): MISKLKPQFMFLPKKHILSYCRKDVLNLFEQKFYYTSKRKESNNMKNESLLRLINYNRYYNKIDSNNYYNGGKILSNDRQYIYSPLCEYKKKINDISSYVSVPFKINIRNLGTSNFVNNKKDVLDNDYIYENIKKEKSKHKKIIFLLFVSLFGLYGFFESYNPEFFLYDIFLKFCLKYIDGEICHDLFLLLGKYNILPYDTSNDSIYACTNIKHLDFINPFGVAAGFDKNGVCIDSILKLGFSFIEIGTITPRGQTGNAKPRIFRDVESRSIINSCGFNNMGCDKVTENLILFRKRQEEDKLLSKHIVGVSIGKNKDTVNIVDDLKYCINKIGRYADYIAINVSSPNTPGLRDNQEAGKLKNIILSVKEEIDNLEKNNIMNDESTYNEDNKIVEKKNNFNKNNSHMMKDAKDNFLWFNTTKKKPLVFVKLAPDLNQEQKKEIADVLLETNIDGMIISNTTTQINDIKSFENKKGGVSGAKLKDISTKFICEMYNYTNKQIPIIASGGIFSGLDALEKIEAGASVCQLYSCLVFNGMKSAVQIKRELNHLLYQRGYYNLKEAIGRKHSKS

SMILES | z-score [1] | z-score [2] | z-score [3] | z-score [4] | z-score [5] | z-score [6] | z-score [7] | z-score [8] | z-score [9] | z-score [10] | z-score [11] | z-score [12] | z-score [13] | composite z-score [14] | z-score [15] | z-score [16] | z-score [17] | z-score [18] | z-score [19] | composite z-score [20]
COc1cc2c(cc1O)C(c1ccc(CN3CCCC3)cc1)N(Cc1sc3ccccc3c1Cl)CC2 (stereo not given) | -0.42 | -0.0706 | -1.5 | -1.89 | -1.24 | -0.535 | -0.506 (inactive) | -0.105 | -0.774 | 0.835 (inactive) | -0.307 | -1.82 (inactive) | -0.527 (inactive) | -2.82 (inactive) | 0.0619 (inactive) | 0.953 (inactive) | 1.23 (inactive) | 0.25 (inactive) | -1.05 | 0.0815
CCCCCCCCCCC(O)C1C=CC2C(=O)N(c3ccccc3)C(=O)C2N1Nc1ccc([N+](=O)[O-])cc1 (stereo not given) | -2.28 | -0.581 | -1.82 | -3.31 | -4.22 | -2.87 | 0.656 (inactive) | -1.13 | -1.66 | 0.381 (inactive) | -0.573 | 0.673 (inactive) | -0.0843 (inactive) | -0.838 (inactive) | 0.285 (inactive) | 0.0401 (inactive) | -0.552 (inactive) | 0.0458 (inactive) | -1.11 | -0.126
COc1cc(NN2C(C(O)c3ccccc3)C=CC3C(=O)N(c4ccccc4)C(=O)C32)cc(OC)c1OC (stereo not given) | -0.873 | 0.0146 | 0.253 | 0.673 | 0.0985 | -0.602 | -1.72 (inactive) | 0.179 | -1.41 | -0.381 (inactive) | -1.04 | 0.887 (inactive) | -0.417 (inactive) | -1.37 (inactive) | -0.0751 (inactive) | 0.0729 (inactive) | 0.32 (inactive) | 0.8 (inactive) | -0.827 | 0.219
C=C(CCCC)/C(=C/C[C@H](OC(C)=O)c1ccc(CO)o1)c1cc(C(=O)OC)ccc1OC | -0.0865 | 1.03 | -0.888 | -2.21 | -2.15 | -0.854 | -0.356 (inactive) | 0.292 | 0.6 | -0.684 (inactive) | -0.577 | -0.31 (inactive) | -0.871 (inactive) | -2.01 (inactive) | 0.0842 (inactive) | 0.0837 (inactive) | -0.729 (inactive) | -0.776 (inactive) | -0.641 | -0.322
COc1ccc(C#Cc2ccc3c(c2)[C@]2(C(=O)N3)[C@H](C(=O)N3CCN(c4ncccn4)CC3)[C@H]3C(=O)O[C@H](c4ccccc4)[C@H](c4ccccc4)N3[C@@H]2c2ccc(O)cc2)cc1 | -0.125 | 0.583 | 0.804 | -0.156 | -0.404 | -1.11 | 1.08 (inactive) | -0.899 | -0.427 | -0.164 (inactive) | -0.795 | 0.21 (inactive) | 0.0492 (inactive) | -3.34 (inactive) | 0.999 (inactive) | 0.881 (inactive) | -0.423 (inactive) | 0.182 (inactive) | 0.225 | -0.0149
CC(C)[C@H]1COC(=O)N1C(=O)[C@H]1[C@@H](c2ccccc2)N(c2ccccc2)O[C@@H]1C | 0.198 | 0.343 | 0.612 | -0.357 | 0.133 | 0.941 | 0.997 (inactive) | -0.361 | -1.46 | 1.72 (inactive) | 0.701 | -1.42 (inactive) | 0.517 (inactive) | -0.656 (inactive) | 0.0694 (inactive) | 1.46 (inactive) | 0.166 (inactive) | 0.703 (inactive) | 1.41 | 0.0785
NC(=O)NCC#Cc1ccc2c(c1)[C@]1(C(=O)N2)[C@H](c2ccccc2OCCO)N2[C@H](c3ccccc3)[C@H](c3ccccc3)OC(=O)[C@H]2[C@@H]1C(=O)N1CCCCCCC1 | -0.169 | 0.73 | 0.231 | -0.0358 | 0.236 | -0.978 | 0.303 (inactive) | -0.498 | 0.143 | 0.414 (inactive) | -0.0969 | -0.0475 (inactive) | 0.755 (inactive) | 0.417 (inactive) | 1.92 (inactive) | 0.899 (inactive) | -0.315 (inactive) | -0.127 (inactive) | 0.966 | 0.202
COC(=O)c1c(CC[C@@H](CO)NC(=O)Nc2ncn[nH]2)oc(C(=O)Cc2ccccc2)c1C(=O)OC | -0.0782 | -0.927 | -0.314 | 0.226 | 0.343 | -0.808 | 0.765 (inactive) | 0.0444 | -0.286 | 0.199 (inactive) | 0.172 | -0.62 (inactive) | 0.059 (inactive) | 0.593 (inactive) | 0.55 (inactive) | -0.382 (inactive) | 0.536 (inactive) | 0.434 (inactive) | 0.36 | -0.0952
COc1ccc([Si](C)(C)[C@H]2[C@H](CC(=O)N(CCO)Cc3ccccc3)O[C@@]3(C(=O)N(Cc4cccc(N5C(=O)c6cccc7cccc5c67)c4)c4ccccc43)[C@@H]2C)cc1 | -0.191 | 0.996 | -1.5 | -0.883 | -4.29 | 0.0381 | 2.83 (inactive) | -1.06 | -1.08 | -2.32 (inactive) | -0.101 | 0.476 (inactive) | -3.19 (inactive) | -2.98 (inactive) | 1.98 (inactive) | 0.768 (inactive) | 0.67 (inactive) | 0.865 (inactive) | -2.93 | 0.0564
C=CCCN(CC#C[C@H]1Oc2ccccc2S(=O)(=O)N2CCC[C@@H]12)S(=O)(=O)c1ccc(C)cc1 | 0.436 | -0.257 | -0.383 | -3.21 | -1.77 | 0.825 | -0.184 (inactive) | -0.972 | -1.5 | 0.967 (inactive) | -0.28 | -0.0024 (inactive) | -1.33 (inactive) | 0.711 (inactive) | 0.425 (inactive) | 1.62 (inactive) | 0.0069 (inactive) | -0.285 (inactive) | -1.55 | 0.0027
COC(=O)c1c2oc(c1C(=O)OC)C(=O)N[C@H](Cc1ccccc1)Cn1nncc1C1(CCCCC1)NC(=O)N[C@H](CO)CC2 | 0.876 | 0.0786 | 0.8 | -1.1 | 0.358 | 3.8 | -0.413 (inactive) | -0.65 | -0.936 | 0.286 (inactive) | 1.09 | 0.916 (inactive) | 2.4 (inactive) | 0.112 (inactive) | 1.27 (inactive) | 0.416 (inactive) | 0.157 (inactive) | 0.402 (inactive) | 2.19 | 0.0859
C=CCOC(=O)[C@@H]1[C@H]2C(=O)O[C@H](c3ccccc3)[C@H](c3ccccc3)N2[C@H](c2ccc(OCCOC(=O)[C@H]3C[C@H]4C(=O)N[C@@H](CCCC[N+](C)(C)C)C(=O)N4[C@H]3c3cccc(OCCO)c3)cc2)[C@@]12C(=O)Nc1ccc(I)cc12 | -0.299 | 0.194 | -0.872 | -0.135 | 0.437 | -0.984 | 1.07 (inactive) | -0.742 | -1.24 | -0.166 (inactive) | -0.0059 | 1.68 (inactive) | -1.05 (inactive) | -0.483 (inactive) | 3.37 (inactive) | 1.12 (inactive) | -0.708 (inactive) | -1.23 (inactive) | -0.521 | 0.104
COCCOC(=O)N1C(=O)[C@@]2(c3cc(C#Cc4ccc(OC)cc4)ccc31)[C@H](C(N)=O)[C@H]1C(=O)O[C@H](c3ccccc3)[C@H](c3ccccc3)N1[C@@H]2c1ccc(O)cc1 | 0.363 | 0.632 | -0.905 | 0.152 | -2.22 | -0.933 | 0.454 (inactive) | -0.677 | -0.317 | 0.179 (inactive) | -0.0716 | -0.823 (inactive) | 0.277 (inactive) | -0.265 (inactive) | 0.886 (inactive) | -0.0047 (inactive) | -0.102 (inactive) | 0.236 (inactive) | -0.394 | 0.0849
CCCCCCC#C[Si](O[C@H](c1ccccc1)c1cn([C@H](C)c2ccccc2)nn1)(C(C)C)C(C)C | -0.577 | -1.2 | 0.0417 | 0.227 | 0.0204 | 3.36 | -0.0744 (inactive) | -0.846 | -1.19 | 2.74 (inactive) | 1.94 | 0.243 (inactive) | 2.59 (inactive) | -0.204 (inactive) | -0.443 (inactive) | 0.53 (inactive) | -0.0375 (inactive) | 0.622 (inactive) | 3.6 | -0.359
[N-]=[N+]=NCc1ccccc1C[C@]1(C(N)=O)N=C(c2ccc(OCCCO)cc2)O[C@H]1c1ccccc1N=[N+]=[N-] | -0.169 | 0.0873 | -0.153 | -2.05 | -1.55 | -0.727 | -1.38 (inactive) | -1.04 | -0.649 | -0.38 (inactive) | 0.776 | 0.603 (inactive) | -1.2 (inactive) | 1.56 (inactive) | 1.54 (inactive) | 2.09 (inactive) | 0.616 (inactive) | 0.116 (inactive) | -1.24 | -0.0444
[N-]=[N+]=NCc1ccccc1[C@H]1OC(c2ccc(OCCCO)cc2)=N[C@@]1(Cc1ccccc1)C(=O)NCC(O)CO (stereo not given in full) | 0.347 | -0.445 | 0.547 | -1.9 | -1.36 | 0.831 | -0.699 (inactive) | -0.399 | -1.11 | 0.951 (inactive) | 1.59 | -0.366 (inactive) | -0.327 (inactive) | -0.313 (inactive) | 2.25 (inactive) | -0.405 (inactive) | -0.329 (inactive) | -0.279 (inactive) | -0.435 | 0.459
